# Reference: PubChem BioAssay (NCI)
# Compounds without any hit were thinned out: in the full panel of roughly 79,000, 15% have a hit. The source made the active and inactive calls. Cut-off read from the data, not from the text of the source: active = growth inhibition above about 70%; inactive = the rest.
# Assay: NCI Yeast Anticancer Drug Screen. Data for the wt1 strain (AID 149);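 note: 0% = growth of vehicle-treated wt1 cultures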
# Details: S. cerevisiae wt1 strain (SPY 50644) growth inhibition; at 33.0 µM; hits give high values
# Outline: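 Compounds are added to wt1 yeast cultures. Growth is then measured. Inhibition is expressed relative to vehicle-treated controls.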
row,SMILES,growth inhibition
1,CCOP(=O)(OCC)C(Cc1ccccc1)N=C(c1ccccc1)c1ccccc1 (stereo not drawn),95% (active)
2,CCc1ncnc2cc(OCC3CO3)c(OC)cc12 (stereo not drawn),6% (inactive)
3,CCOC(=O)[C@H]1Nc2ccccc2C2c3ccccc3CC21 (stereo partly drawn),26% (inactive)
4,O=CNc1ccc2c(c1)C(=O)c1ccccc1-2,27% (inactive)
5,CCOc1ccc2c(c1)c(CC(=O)O)cn2C,28% (inactive)
6,OC1CSCCCSCCSCCCSC1,-25% (inactive)
7,N#Cc1c(N)[nH]c2ccc(Sc3ccccc3)cc12,82% (active)
8,Cc1ccc(-c2ccc(Nc3c4ccccc4nc4ccccc34)cc2)cn1,90% (active)
9,c1ccc2c(c1)NC(NC1Nc3ccccc3N1)N2,9% (inactive)
10,OC(COc1cccc2ccccc12)CN1CCOCC1 (stereo not drawn),31% (inactive)
11,CCC/C(Cl)=N\OC(=O)Nc1ccc(Br)cc1,97% (active)
12,COc1ccc(/C=C2\SC(=S)N(/C=C/c3nc4ccccc4[nH]c3=O)C2=O)cc1OC,40% (inactive)
13,O=C(NNc1ccnc2cc(Cl)ccc12)/C(=C\c1ccccc1Cl)NC(=O)c1ccccc1,21% (inactive)
14,CSC1=NNC(SC)=NN1,51% (inactive)
15,Cc1c(C2=C(Br)C(=O)N(C)C2=O)c(=O)n(C)c(=O)n1C,35% (inactive)
16,NCCNc1ccc(NCCN)c2c1C(=O)c1c(O)ccc(O)c1C2=O,82% (active)
17,Cn1c(=O)c(-c2ccccc2)c(N=[N+]=[N-])c2ccccc21,91% (active)
18,CCCCCCCCCCCCCCCCCCOCC(O)COP(=O)(O)OCC1OC(n2cc(F)c(=O)[nH]c2=O)CC1O (stereo not drawn),16% (inactive)
19,CCS(=O)(=O)c1ccc(/C=C/C=N/NC(=S)NCC(C)C)cc1,-4% (inactive)
20,CCC(=O)Oc1c(Cl)cc(Cl)c2ccccc12,-6% (inactive)

row,SMILES,growth inhibition
1,COc1cc2c3c(cccc3c1)C(=O)N(CCN(C)C)C2=O,-1% (inactive)
2,CN(C)c1ccc(C(C#N)=C(C#N)C#N)cc1,-4% (inactive)
3,O=C(CCCN1CCC2(CC1)CC(=O)N(N1CCCCCC1)C2=O)c1ccc(F)cc1,34% (inactive)
4,O=C1C2C(C(=O)N1c1ccc(OCc3ccccc3)cc1)C1c3ccccc3C2C2CCCCN21 (stereo not drawn),-10% (inactive)
5,CCN(CC)CCC(=O)c1ccc(Oc2ccc(F)cc2)cc1,-5% (inactive)
6,O=Nc1c(NO)ccc2nn(-c3ccccc3)nc12,98% (active)
7,CC(=O)SCCC[Si](C)(C)CCCSC(C)=O,4% (inactive)
8,O=C(O)C1CCCCC1c1c2ccc(=O)c(O)c-2oc2c(O)c(O)ccc12 (stereo not drawn),32% (inactive)
9,Cc1ccc(NN(NC(=O)OC(C)C)C(=O)OC(C)C)cc1,7% (inactive)
10,O=C1c2ccccc2C(=O)c2cc(CBr)ccc21,18% (inactive)
11,Cc1c(C(Cc2ccccc2N(C)C(=O)/C=C\C(=O)O)c2c[nH]c3ccccc23)c2ccccc2n1C (stereo not drawn),0% (inactive)
12,CC(C)/C(Cl)=N\OC(=O)Nc1ccc(F)cc1,-5% (inactive)
13,O=C1OC(=O)C2CCCC3CCCC1C32 (stereo not drawn),90% (active)
14,CCOC(=O)C(NC(=O)c1ccccc1)(N1CCN(c2cc3c(cc2F)c(=O)c(C(=O)O)cn3C2CC2)CC1)C(F)(F)F (stereo not drawn),0% (inactive)
15,COc1ccc(NC(=S)N/N=C(\c2ccccc2)c2ccccn2)cc1,50% (inactive)
16,C=CCC1=C(C)C(OC(=O)/C=C/c2ccccc2)CC1=O (stereo not drawn),-2% (inactive)
17,NNc1c(F)c(F)cc(F)c1F,-26% (inactive)
18,COP(=O)(OC)/C(=C\C1=CN(C(c2ccccc2)(c2ccccc2)c2ccccc2)CN1)NC=O,54% (inactive)
19,COC(=O)c1cc(-c2ccc(C)cc2)[nH]c(=O)c1C#N,-1% (inactive)

# Same assay, conditions: S. cerevisiae wt1 strain (SPY 50644) growth inhibition; at 100.0 µM; hits give high values
row,SMILES,growth inhibition
1,CCOP(=O)(OCC)C(Cc1ccccc1)N=C(c1ccccc1)c1ccccc1 (stereo not drawn),98% (active)
2,CCc1ncnc2cc(OCC3CO3)c(OC)cc12 (stereo not drawn),20% (inactive)
3,CCOC(=O)[C@H]1Nc2ccccc2C2c3ccccc3CC21 (stereo partly drawn),54% (inactive)
4,O=CNc1ccc2c(c1)C(=O)c1ccccc1-2,85% (active)
5,CCOc1ccc2c(c1)c(CC(=O)O)cn2C,54% (inactive)
6,OC1CSCCCSCCSCCCSC1,-25% (inactive)
7,N#Cc1c(N)[nH]c2ccc(Sc3ccccc3)cc12,93% (active)
8,Cc1ccc(-c2ccc(Nc3c4ccccc4nc4ccccc34)cc2)cn1,67% (inactive)
9,c1ccc2c(c1)NC(NC1Nc3ccccc3N1)N2,19% (inactive)
10,OC(COc1cccc2ccccc12)CN1CCOCC1 (stereo not drawn),30% (inactive)
11,CCC/C(Cl)=N\OC(=O)Nc1ccc(Br)cc1,98% (active)
12,COc1ccc(/C=C2\SC(=S)N(/C=C/c3nc4ccccc4[nH]c3=O)C2=O)cc1OC,90% (active)
13,O=C(NNc1ccnc2cc(Cl)ccc12)/C(=C\c1ccccc1Cl)NC(=O)c1ccccc1,28% (inactive)
14,CSC1=NNC(SC)=NN1,99% (active)
15,Cc1c(C2=C(Br)C(=O)N(C)C2=O)c(=O)n(C)c(=O)n1C,73% (active)
16,NCCNc1ccc(NCCN)c2c1C(=O)c1c(O)ccc(O)c1C2=O,76% (active)
17,Cn1c(=O)c(-c2ccccc2)c(N=[N+]=[N-])c2ccccc21,90% (active)
18,CCCCCCCCCCCCCCCCCCOCC(O)COP(=O)(O)OCC1OC(n2cc(F)c(=O)[nH]c2=O)CC1O (stereo not drawn),93% (active)
19,CCS(=O)(=O)c1ccc(/C=C/C=N/NC(=S)NCC(C)C)cc1,4% (inactive)
20,CCC(=O)Oc1c(Cl)cc(Cl)c2ccccc12,13% (inactive)

row,SMILES,growth inhibition
1,COc1cc2c3c(cccc3c1)C(=O)N(CCN(C)C)C2=O,2% (inactive)
2,CN(C)c1ccc(C(C#N)=C(C#N)C#N)cc1,12% (inactive)
3,O=C(CCCN1CCC2(CC1)CC(=O)N(N1CCCCCC1)C2=O)c1ccc(F)cc1,41% (inactive)
4,O=C1C2C(C(=O)N1c1ccc(OCc3ccccc3)cc1)C1c3ccccc3C2C2CCCCN21 (stereo not drawn),75% (active)
5,CCN(CC)CCC(=O)c1ccc(Oc2ccc(F)cc2)cc1,80% (active)
6,O=Nc1c(NO)ccc2nn(-c3ccccc3)nc12,96% (active)
7,CC(=O)SCCC[Si](C)(C)CCCSC(C)=O,31% (inactive)
8,O=C(O)C1CCCCC1c1c2ccc(=O)c(O)c-2oc2c(O)c(O)ccc12 (stereo not drawn),82% (active)
9,Cc1ccc(NN(NC(=O)OC(C)C)C(=O)OC(C)C)cc1,11% (inactive)
10,O=C1c2ccccc2C(=O)c2cc(CBr)ccc21,53% (inactive)
11,Cc1c(C(Cc2ccccc2N(C)C(=O)/C=C\C(=O)O)c2c[nH]c3ccccc23)c2ccccc2n1C (stereo not drawn),40% (inactive)
12,CC(C)/C(Cl)=N\OC(=O)Nc1ccc(F)cc1,-3% (inactive)
13,O=C1OC(=O)C2CCCC3CCCC1C32 (stereo not drawn),97% (active)
14,CCOC(=O)C(NC(=O)c1ccccc1)(N1CCN(c2cc3c(cc2F)c(=O)c(C(=O)O)cn3C2CC2)CC1)C(F)(F)F (stereo not drawn),2% (inactive)
15,COc1ccc(NC(=S)N/N=C(\c2ccccc2)c2ccccn2)cc1,95% (active)
16,C=CCC1=C(C)C(OC(=O)/C=C/c2ccccc2)CC1=O (stereo not drawn),-3% (inactive)
17,NNc1c(F)c(F)cc(F)c1F,-14% (inactive)
18,COP(=O)(OC)/C(=C\C1=CN(C(c2ccccc2)(c2ccccc2)c2ccccc2)CN1)NC=O,96% (active)
19,COC(=O)c1cc(-c2ccc(C)cc2)[nH]c(=O)c1C#N,0% (inactive)
